# TIM10 inh – growth inhibitors of isogenic TIM10 control yeast, primary screen, counter-screen for tim10-1 yeast inhibitor project, luminescence, uHTS. S. cerevisiae TIM10 strain growth, BacTiter-Glo luminescence, 24 h. inhibition, % at 10 µM. actives 1.4% (n = 330,000). AID 463195, 2010;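 active means inhibition of 40% or more at the single tested concentration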;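 further: wild-type TIM10 isogenic control strain grown at permissive 25 °C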
# NLRP3 yeast inh – NALP3 inflammasome inhibitors in reconstituted yeast, primary screen, luminescence, uHTS; Yeast reconstituted NLRP3/ASC/caspase-1, beta-gal luminescence, 24 h; inhibition, % at 10 µM; actives 0.39% (n = 330,000);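 active means inhibition of 50% or more; inactive means inhibition below 50%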;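 further: plate controls were induced DMSO wells for no effect and uninduced yeast grown without galactose for full effect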
# tim23-1 inh – growth inhibitors of tim23-1 mutant yeast, primary screen, luminescence, uHTS; actives 1.3% (n = 330,000); AID 463212, 2010; inhibition, % at 20 µM; S. cerevisiae tim23-1 growth, BacTiter-Glo luminescence, 24 h;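 active means growth inhibition of the mutant yeast at or above 50%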;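 further: temperature-sensitive mutant grown at 25 °C; plate controls were DMSO-treated mutant yeast for no effect and medium wells lacking yeast for full effect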
# tim10-1 inh – growth inhibitors of tim10-1 mutant yeast, primary screen, luminescence, uHTS; S. cerevisiae tim10-1 ts strain growth, BacTiter-Glo, 24 h; inhibition, % at 20 µM; actives 2.2% (n = 330,000); AID 463190, 2010;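 active means inhibition of at least 40%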;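 further: mutant grown at 25 °C; 0% = DMSO wells with yeast and 100% = wells holding no yeast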
# NALP1 yeast inh – NALP1 inflammasome inhibitors in reconstituted yeast, colorimetric, S. cerevisiae, triplicate retest; S. cerevisiae NALP1/ASC/caspase-1 growth, X-gal OD620, 72 h; inhibition, % at 10 µM; actives 0.61% (n = 280,000); AID 2071, 2009; in the data active means inhibition mostly above about 24%, no sharp cut-off; inactive means mostly below about 32%
# V-ATPase pH – regulators of yeast V-ATPase proton pumping, primary screen, pHLuorin cytosolic pH fluorescence. response, % at 10 µM. actives 0.37% (n = 350,000). S. cerevisiae. AID 504577, 2011; in the data active means response mostly above about 7.3%, no sharp cut-off; inactive means mostly below about 5.4%; further: actives read high
# tim23-1 conf – tim23-1 mutant yeast growth inhibitors, confirmation, luminescence, single concentration; shares compounds with tim23-1 inh; S. cerevisiae tim23-1 growth, BacTiter-Glo luminescence, 24 h; inhibition, % at 20 µM; actives 83% (n = 4,400);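 active means inhibition above about 39% in either of two replicate wells at 20 µM, limit read from the data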;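 further: temperature-sensitive tim23-1 mutant grown at 25 °C; 0% = DMSO wells with yeast and 100% = medium wells without yeast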
# * = called active by the depositor; nt = no result shown. Most compounds without a hit are left out; they make up all but 4.2% or so of the library.
SMILES,TIM10 inh,NLRP3 yeast inh,tim23-1 inh,tim10-1 inh,NALP1 yeast inh,V-ATPase pH,tim23-1 conf
CCOC(=O)CSc1nc(Cc2ccccc2)nc2ccccc12,5,20,-1,14,7,-3,nt
COc1ccc(CCC(=O)Nc2cccc(Cl)c2)cc1,33,29,59*,11,38,3,65*
CCCCN(C(=O)c1ccc2c(c1)OCCO2)c1c(N)n(CCCC)c(=O)[nH]c1=O,14,10,59*,27,nt,0,57*
CCC(C)NC(=O)CN1C(=O)COc2ccc(S(=O)(=O)N3CCOCC3)cc21 (configuration not stated),-10,4,7,14,25,0,nt
O=C(NOCc1ccccc1)c1coc(-c2ccccc2)n1,-10,nt,60*,-29,nt,-6,36
Nc1nc2c(ncn2COCCO)c(=O)[nH]1,0,8,-3,-1,23,11,nt
CS/C(N)=N/N=C/c1c(O)ccc2ccccc12,36,34,58*,10,-3,-2,70*
O=c1oc(-c2ccc([N+](=O)[O-])cc2)nc2ccc(O)cc12,14,19,52*,21,-11,4,65*
CC(=O)N1CCN(S(=O)(=O)c2cccc(C(=O)NNC(=O)COc3c(C)cccc3C)c2)CC1,2,-5,1,-10,nt,-1,nt
OC[C@@H]1[C@@H](c2ccccc2)C(c2ccc(F)cc2)=NN1c1ccccc1,4,nt,56*,25,nt,-1,45*
COc1ccc(C(=O)C2CCCN(C(=O)Cc3c(C)noc3C)C2)cc1OC (configuration not stated),-1,15,10,3,-8,-1,nt
Cc1ccc(-c2ccc(C3C(C#N)=C(N)Oc4n[nH]c(C)c43)o2)cc1 (configuration not stated),14,5,60*,26,14,-1,46*
Cc1cc(C)c2c(=O)n(CC(=O)Nc3cccc(F)c3)sc2n1,4,10,15,5,15,-2,nt
COc1cc(/C=C(\C#N)C(=O)N2CCCCC2)ccc1O,18,6,34,33,7,-2,nt
O=C(Oc1ccccc1/C=C\C(=O)c1cc2ccccc2o1)c1cccc(F)c1,33,28,52*,30,26,-2,58*
COc1ccc(NS(=O)(=O)c2ccc3c(c2)Cc2ccccc2-3)cn1,32,33,64*,21,19,0,29
CN(C#N)c1nc(Cl)nc(Nc2cccc(Cl)c2)n1,13,10,69*,40,51,0,-55
O=C(c1nc2ccccc2s1)N1CCSCC1,-3,-9,12,7,-1,6,nt
Cc1ccc(-c2csc3ncnc(N4CCN(C(=O)c5ccco5)CC4)c23)cc1,31,18,51*,29,nt,-5,42*
O=C1CN(c2ccc(F)cc2)C(=S)N1c1ccccc1,7,20,57*,26,0,11,-16
Cc1cccc(C)c1N(CC(O)Cn1c2ccccc2c2ccccc21)S(C)(=O)=O (configuration not stated),18,6,21,28,19,2,nt
CC1CCc2c(sc(NC(=O)CSc3ncn[nH]3)c2C#N)C1 (configuration not stated),-3,12,12,-2,nt,3,nt
O=C(N/N=C/c1cc(Br)cs1)c1c[nH]c2ccccc12,12,29,60*,14,18,-2,71*
O=C(N/N=C/C1CC2CCC1C2)c1ccc2c(c1)OCO2 (configuration not stated),10,16,8,12,8,1,nt
CC(=O)c1cccc(CN2CCC(n3nccc3NC(=O)CCc3ccccc3)CC2)c1,1,4,3,-4,8,5,nt
SMILES,TIM10 inh,NLRP3 yeast inh,tim23-1 inh,tim10-1 inh,NALP1 yeast inh,V-ATPase pH,tim23-1 conf
CC(=O)NC(=S)Nc1ccc([N+](=O)[O-])cc1C,0,16,-1,-1,6,-1,nt
CCCCn1c(N)c(N(CCC(C)C)C(=O)c2ccc3c(c2)OCO3)c(=O)[nH]c1=O,9,10,62*,23,nt,-2,58*
CC(C)c1ccc(C(=O)CN2C(=O)NC3(CCc4ccccc43)C2=O)cc1 (configuration not stated),26,12,54*,19,nt,-1,44*
CNc1ncc(C(=O)c2ccc(Cl)cc2)s1,26,16,14,-10,11,-1,nt
Cn1c(SCc2ccc(Br)cc2)nnc1-c1ccccn1,13,32,52*,25,-2,1,11
CC(C)(C)C(=O)N1CCN(c2ncnc3scc(-c4ccccc4)c23)CC1,26,13,51*,31,7,-1,29
Cc1cccc(S(=O)(=O)Nc2nc3ccccc3nc2OC(C)C)c1,39,18,53*,28,12,2,49*
CC(=O)c1c(C)oc2c1C(=O)c1ccccc1C2=O,nt,nt,nt,nt,48,0,nt
O=Cc1cccc(OCc2cccc3ccccc23)c1,16,18,57*,7,12,-5,37
CN(C(=O)COC(=O)c1cccc(F)c1)c1ccccc1,-5,18,31,27,-11,1,nt
CCC(C)c1ccc(NC(=O)C2CC3CCC2C3)cc1 (configuration not stated),39,20,52*,24,nt,-3,51*
CCCCn1c(N)c(N(CCC(C)C)C(=O)C2=COCCO2)c(=O)[nH]c1=O,1,13,-6,-11,13,-1,nt
COc1ccc(/C=N/NC(=O)c2ccoc2C)cc1OC,-13,7,10,2,18,0,nt
c1ccc2c3c([nH]c2c1)-c1[nH]ncc1CC3,3,24,61*,13,-2,1,38
COc1cc(CC(=O)NC(c2ccccc2)c2ccccc2)cc(OC)c1OC,-2,24,30,30,-6,1,nt
COc1cc(OC)cc(-c2sc3ccc(OC)cc3c2-c2ccc(OCCN3CCCCC3)cc2)c1,6,nt,52*,14,nt,0,26
Cc1cc(NC2CCCC2)n2nc(C)c(-c3ccccc3)c2n1,35,-3,51*,28,16,2,43*
CC(C)/C=C1\CC/C(=C\c2cccnc2)C1=O,30,2,41,23,-6,-1,nt
Cc1ccc(NC(=S)NC(=O)C2CCCC2)cc1C,22,42,54*,29,16,-3,42*
COc1ccccc1OCC(=O)N/N=C/c1c(O)ccc2ccccc12,30,25,59*,36,-10,0,55*
Cc1ccc(C(=O)Nc2nc(COc3ccccc3)cs2)s1,-2,44,52*,-65,nt,4,38
Clc1cccc(Cl)c1C[n+]1cccc2ccccc21,-1,-8,11,1,nt,-1,nt

# Screening results from PubChem.
